A short description of assay [1]: qHTS assay to identify small molecule antagonists of the sonic hedgehog signaling (Shh) pathway (AID 1259369; calls by dose curve; also: nearly all actives have a fitted effect of over 45% in size). The gist of the method: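 Antagonist mode: compound added to 3T3 Gli1-Luc cells followed by conditioned-medium stimulation, 24 h at 37 C, 5% CO2. Inhibition taken as loss of Gli1-driven luciferase luminescence.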
Assay [2] is described as follows: qHTS assay to identify small molecule agonists of the androgen receptor (AR) signaling pathway in the presence of an antagonist - cell viability counter screen (AID 1259379).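 Also: MDA-kb2 human breast cancer cells carrying an MMTV luciferase reporter; series mostly up to about 92 µM; nearly all actives have a fitted effect of over 25% in size.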 The gist of the method:
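Cytotoxicity counter-screen run in the same wells as the nilutamide-challenged (3.0 µM final) AR agonist assay in MDA-kb2 cells. Compounds tested at 15 concentrations for 16 h, 37 °C without CO2; CellTiter-Fluor fluorescence read.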

The nature of assay [3]: qHTS assay to identify small molecule agonists of the estrogen receptor beta (ER-beta) signaling pathway - cell viability counter screen (AID 1259380). Also: nearly all actives have a fitted effect of over 30% in size. The gist of the method: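 Cell viability counter screen: CellTiter-Glo luminescence (30 min, room temperature) measured in the same wells as the beta-lactamase readout, after 16 hr compound exposure at 37C of ER-beta-bla HEK293T cells in 2% charcoal-stripped FBS medium.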

The nature of assay [4]: qHTS assay to identify small molecule antagonists of the estrogen receptor beta (ER-beta) signaling pathway - cell viability counter screen (AID 1259382).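 Also: HEK293T cells carrying ER-beta-UAS-bla reporter stimulated with estradiol; series mostly up to about 92 µM; nearly all actives have a fitted effect of over 55% in size.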 The gist of the method: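 Cytotoxicity was measured in the same wells by CellTiter-Glo luminescence after 30 min at room temperature. Cells were ER-beta-bla HEK293T in charcoal-stripped serum, given compound together with 1 nM E2 and incubated 16 h at 37C.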
A general note: Quantitative high-throughput screening tests each substance at several concentrations.

The target in assay [5] is Estrogen receptor (Homo sapiens) (UniProt P03372). As to the kind of experiment: qHTS assay to identify small molecule agonists of the estrogen receptor alpha (ER-alpha) signaling pathway in the presence of an antagonist (AID 1259383; calls by dose curve; also: top concentration of the series differs between compounds; nearly all actives have a fitted effect of over 15% in size). The gist of the method:
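Agonist-mode confirmation run in the presence of 10.0nM (final) ICI-182,780 antagonist. The reporter was ERE-driven luciferase in VM7Luc4E2 cells, grown in charcoal-stripped serum. Cells were exposed to 15-concentration compound series for 22hr, then ONE-Glo luminescence was read.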

Assay [6] can be described thus: qHTS assay to identify small molecule agonists or antagonists of the thyroid stimulating hormone receptor (TSHR) signaling pathway - wild type cell line counter screen (AID 1259384; calls by dose curve). The gist of the method: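 Counter screen in untransfected Hek293: compounds (15-point titration, triplicate) plus phosphodiesterase inhibitor Ro20-1724 added after 18 h plating; 30 min RT. Intracellular cAMP via competitive d2/cryptate immunoassay, 1 h incubation.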

The target of assay [7] is Thyrotropin receptor (Homo sapiens) (UniProt P16473). The assay is described as follows: qHTS assay to identify small molecule antagonists of the thyroid stimulating hormone receptor (TSHR) signaling pathway (AID 1259385; calls by dose curve; also: nearly all actives have a fitted effect of over 20% in size). The gist of the method:
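Antagonist mode: compound-treated TSHR-expressing HEK293 cells were stimulated with 1.5 ng/mL TSH (final) in presence of Ro20-1724 for 30 min at RT. HTRF cAMP detection after 1 h; each compound tested at 15 concentrations, triplicate.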

Assay [8] can be described thus: qHTS assay to identify small molecule agonists of the estrogen receptor alpha (ER-alpha) signaling pathway in the presence of an antagonist - cell viability counter screen (AID 1259386). Also: series mostly up to about 92 µM; nearly all actives have a fitted effect of over 30% in size. The procedure, abridged:
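Compounds tested at 15 concentrations for 22 h at 37C alongside 10.0nM (final) ICI-182,780 antagonist, in VM7Luc4E2 cells grown in phenol red-free, charcoal-stripped medium. Viability read by CellTiter-Fluor fluorescence after 1 h reagent incubation.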

Assay [9] concerns the target Progesterone receptor (Homo sapiens) (UniProt P06401). The assay is described as follows: qHTS assay to identify small molecule agonists of the progesterone receptor (PR) signaling pathway (AID 1346784; calls by dose curve; also: nearly all actives have a fitted effect of over 30% in size). The procedure, abridged:
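PR-UAS-bla HEK 293T cells (beta-lactamase reporter under UAS) in 2% charcoal-stripped FBS, dosed with 23 nL compound after 6 hr, incubated 16hr at 37C. LiveBLAzer B/G FRET substrate added, fluorescence read after 2 hours.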

The nature of assay [10]: qHTS assay to identify small molecule agonists of the progesterone receptor (PR) signaling pathway - cell viability counter screen (AID 1346799; calls by dose curve; also: nearly all actives have a fitted effect of over 45% in size). The procedure, abridged: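 Counter screen in the PR-UAS-bla HEK293T wells (2% charcoal-stripped FBS, 16 h compound exposure at 37 C) after the bla read. CellTiter-Glo added, 30 min at room temperature, luminescence read as cell viability.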

Assay [11] in a line: qHTS assay to identify small molecule antagonists of the TGF-beta/Smad signaling pathway - cell viability counter screen (AID 1346824). Also: nearly all actives have a fitted effect of over 50% in size. The procedure, abridged:
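Cytotoxicity counter-screen run in the same wells as the beta-lactamase Smad reporter read: CellTiter-Glo luminescence after 30 min at room temperature. HEK 293T SBE-bla cells had 5 hr compound exposure at 37 C with TGF-beta1 (0.25 ng/mL stock).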

Assay [12] can be described thus: qHTS assay to identify small molecule agonists of the TGF-beta/Smad signaling pathway - cell viability counter screen (AID 1346829). Also: top concentration of the series differs between compounds; nearly all actives have a fitted effect of over 45% in size. The gist of the method:
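Here the cytotoxicity of library compounds is measured in SBE-bla HEK 293T cells treated for 5 hr, using CellTiter-Glo added to wells already read for the beta-lactamase reporter.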

Assay [13] can be described thus: qHTS assay to identify small molecule agonists of the TGF-beta/Smad signaling pathway (AID 1346859; active = well fitted activation curve with a large enough effect in the signal ratio in the repeat runs, not every such curve was filed as active; the % refers to the signal ratio; also: series mostly up to about 77 µM). The procedure, abridged:
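SBE-bla HEK293T cells plated overnight, then compound exposure for 5 h at 37 C. Beta-lactamase reporter read with LiveBLAzer B/G FRET substrate after 2 h at room temperature, fluorescence at 405 nm excitation, 460/530 nm emission.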

The target of assay [14] is Thyrotropin-releasing hormone receptor (Homo sapiens) (UniProt P34981). As to the kind of experiment: qHTS assay to identify small molecule agonists of the thyrotropin-releasing hormone receptor (TRHR) signaling pathway (AID 1346891; calls by dose curve; also: series mostly up to about 58 µM). The procedure, abridged:
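HEK293 cells expressing TRHR plated 18 h at 37 C/5% CO2, calcium dye-loaded 2 h at 37 C, then compound added (agonist mode); kinetic calcium fluorescence read 3 min at 1 s intervals; 15 concentrations in triplicate.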

Assay [15] has as its target Progesterone receptor (Homo sapiens) (UniProt P06401). As to the kind of experiment: qHTS assay to identify small molecule antagonists of the progesterone receptor (PR) signaling pathway (AID 1346795; active = well fitted inhibition curve with a large enough effect in the signal ratio in the repeat runs, not every such curve was filed as active; the % refers to the signal ratio). The procedure, abridged:
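PR-UAS-bla HEK293T cells with beta-lactamase reporter under UAS control, in 2% charcoal-stripped FBS, treated with compounds plus 1 nM promegestone (R5020, final) for 16 hr at 37C. Read-out: FRET beta-lactamase substrate fluorescence after 2 hr at room temperature.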

A short description of assay [16]: qHTS assay to identify small molecule antagonists of the progesterone receptor (PR) signaling pathway - cell viability counter screen (AID 1346798). Also: series mostly up to about 92 µM; nearly all actives have a fitted effect of over 50% in size. The procedure, abridged: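 PR-UAS-bla HEK293T cells, 3,000/well in 2% charcoal-stripped FBS medium, dosed with compounds plus R5020 agonist and incubated 16 h at 37C. Viability then measured in the same wells by CellTiter-Glo luminescence after 30 min at RT.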

In assay [17] the target is Thyrotropin-releasing hormone receptor (Homo sapiens) (UniProt P34981). The assay is described as follows: qHTS assay to identify small molecule antagonists of the thyrotropin-releasing hormone receptor (TRHR) signaling pathway (AID 1346877; active = well fitted inhibition curve with a large enough effect in the repeat runs, not every such curve was filed as active; also: series mostly up to about 51 µM). The procedure, abridged:
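Antagonist mode: after a 5 min room-temperature compound exposure, cells were stimulated with 1 nM (final) TRH. Dye-loaded TRHR-HEK293 cells were used, and calcium-dependent fluorescence was followed for 3 min, with 15-point titrations run in triplicate.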

The target of assay [18] is Estrogen receptor beta (Homo sapiens) (UniProt Q92731). The assay is described as follows: qHTS assay to identify small molecule agonists of the estrogen receptor beta (ER-beta) signaling pathway (AID 1259377; active = well fitted activation curve with a large enough effect in the signal ratio in the repeat runs, not every such curve was filed as active; the % refers to the signal ratio). The procedure, abridged: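 ER-beta-UAS-bla HEK293T cells in medium with 2% charcoal-stripped FBS were exposed to compounds for 16 h at 37C. Beta-lactamase reporter activity was read as fluorescence after 2 h with LiveBLAzer B/G FRET substrate at room temperature.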
Sequence of Estrogen receptor beta (Homo sapiens) (Q92731 whole entry, looked up): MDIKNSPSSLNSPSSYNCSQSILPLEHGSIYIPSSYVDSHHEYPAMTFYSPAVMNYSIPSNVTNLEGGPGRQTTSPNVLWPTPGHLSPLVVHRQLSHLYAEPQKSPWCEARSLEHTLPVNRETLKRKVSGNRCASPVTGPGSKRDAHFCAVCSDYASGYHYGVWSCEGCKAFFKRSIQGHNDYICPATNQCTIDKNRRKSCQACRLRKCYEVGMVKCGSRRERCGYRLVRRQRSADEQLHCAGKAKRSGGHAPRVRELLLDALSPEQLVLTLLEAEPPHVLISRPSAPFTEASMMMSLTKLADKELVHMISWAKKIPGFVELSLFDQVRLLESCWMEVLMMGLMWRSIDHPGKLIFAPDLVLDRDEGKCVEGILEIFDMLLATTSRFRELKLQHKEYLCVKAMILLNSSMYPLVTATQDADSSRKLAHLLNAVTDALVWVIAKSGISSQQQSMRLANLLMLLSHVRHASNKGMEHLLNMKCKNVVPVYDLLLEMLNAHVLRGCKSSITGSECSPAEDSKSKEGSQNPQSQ

Assay [19] has the same target. The assay is described as follows: qHTS assay to identify small molecule antagonists of the estrogen receptor beta (ER-beta) signaling pathway (AID 1259378; active = well fitted inhibition curve with a large enough effect in the signal ratio in the repeat runs, not every such curve was filed as active; the % refers to the signal ratio; also: potency is read from the fitted curve at half-maximal effect). The procedure, abridged: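 Antagonist mode: compounds added to beta-lactamase reporter HEK293T ER-beta-UAS cells stimulated with E2 (1nM final), 16 hr at 37C. LiveBLAzer B/G FRET substrate, 2 hours room temperature, fluorescence read-out.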

The target in assay [20] is Androgen receptor (Homo sapiens) (UniProt P10275). The assay is described as follows: qHTS assay to identify small molecule agonists of the androgen receptor (AR) signaling pathway in the presence of an antagonist (AID 1259381; calls by dose curve; also: nearly all actives have a fitted effect of over 15% in size). The procedure, abridged:
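Agonist-mode confirmation run against 3.0 uM final nilutamide: compounds titrated at 15 concentrations onto MDA-kb2 MMTV-luciferase reporter cells. Luminescence measured with ONE-Glo following 16 hr incubation, 37C, 0% CO2.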

Data on 8 compounds can be found in PubChem BioAssay (Tox21).

Molecules are shown by their SMILES. Values without a mark were called inactive. Results filed as inconclusive are left out. Activity calls are given as the source filed them. Unless noted, calls follow the shape of the dose curve; as a rule, active = well fitted curve in the direction sought with a large enough effect in the repeat runs; inconclusive = weak or mixed curves; inactive = no such curve, though single readings can be large; an effect the other way counts as inactive or inconclusive.
% is scaled to controls: 0 for no effect and ±100 for the full control effect.

Sequence of Estrogen receptor (Homo sapiens) (P03372 whole entry, looked up): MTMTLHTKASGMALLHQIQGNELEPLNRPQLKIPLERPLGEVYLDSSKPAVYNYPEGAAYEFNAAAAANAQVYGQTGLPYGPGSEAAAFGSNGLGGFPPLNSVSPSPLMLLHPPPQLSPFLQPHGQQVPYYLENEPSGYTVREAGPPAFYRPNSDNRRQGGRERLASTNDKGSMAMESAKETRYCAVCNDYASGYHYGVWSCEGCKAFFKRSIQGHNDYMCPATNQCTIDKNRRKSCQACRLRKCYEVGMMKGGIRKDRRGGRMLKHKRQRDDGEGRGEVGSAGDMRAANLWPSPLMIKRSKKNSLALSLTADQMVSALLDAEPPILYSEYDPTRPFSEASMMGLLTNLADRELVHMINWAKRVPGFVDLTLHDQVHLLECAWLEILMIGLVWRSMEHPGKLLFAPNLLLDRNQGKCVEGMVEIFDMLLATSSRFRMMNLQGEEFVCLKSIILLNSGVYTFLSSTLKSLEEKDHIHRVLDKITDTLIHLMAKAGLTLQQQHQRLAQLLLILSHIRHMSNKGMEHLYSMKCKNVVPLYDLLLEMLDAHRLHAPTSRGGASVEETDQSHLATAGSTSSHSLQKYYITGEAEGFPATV
Sequence of Progesterone receptor (Homo sapiens) (P06401 whole entry, looked up): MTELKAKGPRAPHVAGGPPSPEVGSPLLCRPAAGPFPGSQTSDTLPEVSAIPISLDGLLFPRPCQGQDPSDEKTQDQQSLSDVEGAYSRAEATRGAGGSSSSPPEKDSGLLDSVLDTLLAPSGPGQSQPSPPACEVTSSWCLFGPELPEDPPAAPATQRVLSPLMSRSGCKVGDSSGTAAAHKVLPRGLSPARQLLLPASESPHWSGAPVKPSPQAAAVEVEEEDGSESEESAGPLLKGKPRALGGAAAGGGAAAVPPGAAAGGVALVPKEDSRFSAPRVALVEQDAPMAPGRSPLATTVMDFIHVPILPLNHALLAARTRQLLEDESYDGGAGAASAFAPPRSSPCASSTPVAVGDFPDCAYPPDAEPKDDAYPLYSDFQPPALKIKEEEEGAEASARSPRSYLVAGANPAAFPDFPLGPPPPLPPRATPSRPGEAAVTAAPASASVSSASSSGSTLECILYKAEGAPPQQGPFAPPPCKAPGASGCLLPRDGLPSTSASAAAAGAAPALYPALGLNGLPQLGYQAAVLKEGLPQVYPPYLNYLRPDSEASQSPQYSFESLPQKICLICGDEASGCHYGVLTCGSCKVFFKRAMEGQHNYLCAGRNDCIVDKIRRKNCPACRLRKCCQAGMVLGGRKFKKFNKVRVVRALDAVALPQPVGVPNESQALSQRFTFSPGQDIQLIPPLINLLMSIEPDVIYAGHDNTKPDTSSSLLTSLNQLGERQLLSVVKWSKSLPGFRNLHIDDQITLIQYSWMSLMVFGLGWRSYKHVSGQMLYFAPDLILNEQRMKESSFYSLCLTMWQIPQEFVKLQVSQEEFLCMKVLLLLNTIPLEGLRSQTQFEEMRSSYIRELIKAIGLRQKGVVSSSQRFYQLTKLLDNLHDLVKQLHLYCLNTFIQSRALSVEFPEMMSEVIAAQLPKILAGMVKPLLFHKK
Sequence of Thyrotropin receptor (Homo sapiens) (P16473 whole entry, looked up): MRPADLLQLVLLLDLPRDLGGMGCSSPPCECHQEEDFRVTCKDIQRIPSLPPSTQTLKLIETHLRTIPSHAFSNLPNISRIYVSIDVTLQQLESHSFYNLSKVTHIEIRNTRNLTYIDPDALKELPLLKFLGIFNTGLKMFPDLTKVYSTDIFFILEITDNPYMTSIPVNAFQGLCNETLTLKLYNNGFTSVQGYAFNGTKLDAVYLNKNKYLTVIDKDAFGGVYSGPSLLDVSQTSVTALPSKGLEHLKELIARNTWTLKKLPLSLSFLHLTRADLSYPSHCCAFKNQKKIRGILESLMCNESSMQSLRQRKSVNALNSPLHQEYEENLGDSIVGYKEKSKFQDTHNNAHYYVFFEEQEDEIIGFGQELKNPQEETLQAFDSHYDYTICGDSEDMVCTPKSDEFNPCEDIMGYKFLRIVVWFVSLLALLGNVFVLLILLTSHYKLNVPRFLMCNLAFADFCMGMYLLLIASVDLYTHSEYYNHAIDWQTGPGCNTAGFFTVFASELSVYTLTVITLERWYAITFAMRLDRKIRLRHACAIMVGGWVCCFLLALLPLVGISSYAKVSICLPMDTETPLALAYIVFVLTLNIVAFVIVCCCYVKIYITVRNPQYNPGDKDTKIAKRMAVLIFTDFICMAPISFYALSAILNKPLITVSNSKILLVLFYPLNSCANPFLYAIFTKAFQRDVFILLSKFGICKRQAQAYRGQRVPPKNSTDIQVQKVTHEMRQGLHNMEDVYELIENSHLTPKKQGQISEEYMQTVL
Sequence of Thyrotropin-releasing hormone receptor (Homo sapiens) (P34981 whole entry, looked up): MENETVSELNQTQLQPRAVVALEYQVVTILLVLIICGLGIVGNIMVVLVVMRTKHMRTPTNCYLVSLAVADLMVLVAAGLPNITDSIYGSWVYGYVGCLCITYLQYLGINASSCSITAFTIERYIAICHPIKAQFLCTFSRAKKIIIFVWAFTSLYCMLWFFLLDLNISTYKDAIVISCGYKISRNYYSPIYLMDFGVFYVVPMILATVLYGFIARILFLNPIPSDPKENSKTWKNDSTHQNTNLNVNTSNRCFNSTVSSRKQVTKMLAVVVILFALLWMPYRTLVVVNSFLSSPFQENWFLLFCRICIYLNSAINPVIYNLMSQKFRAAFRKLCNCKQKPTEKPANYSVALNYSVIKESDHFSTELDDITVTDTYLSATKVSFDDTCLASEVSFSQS
Sequence of Androgen receptor (Homo sapiens) (P10275 whole entry, looked up): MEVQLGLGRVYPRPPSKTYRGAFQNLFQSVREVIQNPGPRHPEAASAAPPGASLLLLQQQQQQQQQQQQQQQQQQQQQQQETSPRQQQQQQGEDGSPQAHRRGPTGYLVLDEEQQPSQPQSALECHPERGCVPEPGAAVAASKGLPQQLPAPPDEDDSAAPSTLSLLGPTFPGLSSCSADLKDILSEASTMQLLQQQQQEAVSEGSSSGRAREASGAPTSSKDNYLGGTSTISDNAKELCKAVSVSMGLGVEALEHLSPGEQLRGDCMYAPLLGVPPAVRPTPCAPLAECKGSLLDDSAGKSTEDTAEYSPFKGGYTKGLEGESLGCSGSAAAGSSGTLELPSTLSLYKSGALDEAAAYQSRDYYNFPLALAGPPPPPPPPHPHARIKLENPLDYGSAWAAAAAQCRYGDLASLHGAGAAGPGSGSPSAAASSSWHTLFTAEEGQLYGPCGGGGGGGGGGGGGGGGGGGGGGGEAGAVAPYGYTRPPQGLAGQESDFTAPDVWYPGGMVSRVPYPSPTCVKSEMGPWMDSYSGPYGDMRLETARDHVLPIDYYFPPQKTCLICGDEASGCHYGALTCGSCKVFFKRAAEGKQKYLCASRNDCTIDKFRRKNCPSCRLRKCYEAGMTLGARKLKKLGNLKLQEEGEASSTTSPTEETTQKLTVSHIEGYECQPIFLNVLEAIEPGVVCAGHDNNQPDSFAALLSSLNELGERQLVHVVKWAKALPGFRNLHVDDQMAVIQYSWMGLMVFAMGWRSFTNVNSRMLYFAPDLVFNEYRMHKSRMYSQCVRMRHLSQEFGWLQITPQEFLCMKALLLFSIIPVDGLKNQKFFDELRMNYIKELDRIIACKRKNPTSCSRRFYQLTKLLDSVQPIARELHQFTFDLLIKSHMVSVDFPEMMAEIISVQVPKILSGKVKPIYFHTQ

As for `CO/N=C(\C(=O)N[C@@H]1C(=O)N2C(C(=O)O)=C(CSc3nc(=O)c(O)nn3C)CS[C@H]12)c1csc(N)n1`, the Potency result in assay [1], in [2], in assay [3], in [8], in [9] and in assay [10] was “inactive” each time. In assay [14], the Potency result was “inactive”. The result in assay [4], in assay [5], in assay [6], in assay [7], in assay [11] and in assay [12] was inactive. Besides, the call in assay [13] was inactive.

With `Cc1ccc(C(=O)Nc2ccc(S(=O)(=O)O)c3cc(S(=O)(=O)O)cc(S(=O)(=O)O)c23)cc1NC(=O)c1cccc(NC(=O)Nc2cccc(C(=O)Nc3cc(C(=O)Nc4ccc(S(=O)(=O)O)c5cc(S(=O)(=O)O)cc(S(=O)(=O)O)c45)ccc3C)c2)c1`, the Potency entry in assay [1], in assay [2], in assay [3], in [8], in assay [15] and in assay [16] was “inactive” throughout. Also, the Potency result in [14] was “inactive”. The result in assay [4], in assay [5], in [6], in assay [7], in assay [11] and in assay [12] was inactive. For the same compound, the call in [13] and in assay [17] was inactive.

As for `CCN[C@@H]1C[C@H](N)[C@@H](OC2OC(CN)=CCC2N)[C@H](O)[C@H]1O[C@H]1OC[C@](C)(O)[C@H](NC)[C@H]1O` (some centres undefined), the activity change, negative = inhibition in assay [1] is 2.07% [at 0.349 µM]; in [15], 9.29% [at 0.348 µM]. Besides, the activity change, negative = cytotoxicity in [2] is 0.828% [at 0.35 µM]; in [3], 6.54% [at 0.349 µM]; in assay [4], 16.4% [at 0.349 µM]; in assay [8] it was 7.38% [at 0.349 µM]; in assay [16] it was 4.73% [at 0.348 µM]; in assay [10], -2.08% [at 0.349 µM]. In addition, in [12], the activity change, negative = cytotoxicity is -2.15% [at 0.29 µM]. Further, the activation is 0.0091% [at 0.349 µM] in assay [9], -2.06% [at 0.29 µM] in assay [13] and -0.947% [at 0.218 µM] in assay [14]. Besides, the viability change, negative = cytotoxic in [11] is 6.56% [at 0.29 µM]. The activity, negative = inhibition in assay [17] is 0.737% [at 0.194 µM].

As to `CC(C)COC(=O)c1ccc(N)cc1`, the Potency result in assay [1], in assay [2], in assay [3], in [8], in assay [9] and in assay [15] was “inactive” in each case. The Potency result in assay [16], in [10] and in [14] was “inactive” throughout. Moreover, the outcome in assay [4], in assay [6], in [7], in assay [11], in assay [12] and in assay [13] was inactive. In addition, in [17], the outcome was inactive.

With `CCCc1ncc(C[n+]2ccccc2C)c(N)n1`, the Potency result in assay [18], in assay [19], in [2], in [3], in assay [8] and in assay [9] was “inactive” throughout. For the same compound, the Potency entry in assay [15], in assay [16], in [10] and in assay [14] was “inactive” throughout. Besides, the compound was called inactive in [4], in assay [11], in assay [12] and in [13].

On to `CCO[Si](OCC)(OCC)c1ccccc1`, for which the Potency result in assay [18], in assay [19], in [2], in [3], in [8] and in assay [9] was “inactive” each time. The Potency entry in assay [15], in assay [16], in [10] and in assay [14] was “inactive” each time. Further, the call in assay [6], in assay [7], in assay [11], in [12], in [13] and in assay [17] was inactive.

Take `CCOC(=O)C1=NOC(c2ccccc2)(c2ccccc2)C1`: the Potency result in assay [18], in [19], in assay [2], in assay [3], in assay [8] and in [9] was “inactive” each time. Further, the Potency entry in assay [15], in assay [16], in assay [10] and in assay [14] was “inactive” throughout. Besides, the call in assay [4], in assay [5], in assay [6], in assay [7], in assay [11] and in assay [12] was inactive. The outcome in [13] and in assay [17] was inactive.

Consider `COC(=O)C1=C(C)NC(C)=C(C(=O)OC(C)C)C1c1cccc2nonc12` (centres undefined), for which the Potency result in [18], in assay [2], in assay [3], in assay [20], in assay [8] and in assay [9] was “inactive” throughout. In assay [19], the Potency was 26.6 µM (active). In addition, the outcome in [4], in assay [6], in assay [11], in assay [12] and in assay [13] was inactive.
